Compound activity as filed in PubChem BioAssay.
Only some compounds are listed: those with a hit (about 6.5% of all), similar ones and a draw of the others.
HCMV inh: blocks human cytomegalovirus replication. HFF cells, HCMV-luciferase reporter, 72 h; hits give low values. activity change, negative = inhibition, % at 57.5 µM. actives 4.5% (n = 410,000). AID 1259415; in the data active means activity change below about -60%; inconclusive means no clear call, values can overlap the other calls; inactive means above about -39%
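Two-dose cell screen: HFF monolayers treated with compounds and infected with luciferase-expressing HCMV at 1 PFU/cell, 72 h at 37C, then lysed for luciferase measurement.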
MARV entry inh: inhibitors of Marburg virus binding or cell entry | Marburg virus pseudotyped entry inhibition, cell reporter | Potency, µM (titrated, usually from 37.8 µM), most hits filed as inhibitors | actives 1.8% (n = 300,000); calls by dose curve; tested in HEK293 cells
LASV entry inh: inhibitors of Lassa virus binding or cell entry; Lassa virus pseudotype entry inhibition, cell reporter; Potency, µM (series often up to 37.9 µM), actives largely listed as inhibitors; actives 1.2% (n = 300,000); calls by dose curve; tested in HEK293 cells; further: nearly all actives have a fitted effect of over 50% in size
VACV mCherry inh: inhibitors of vaccinia virus infection (mCherry reporter signal). Vaccinia virus mCherry reporter infection, fluorescence. Potency, µM (series often up to 36.5 µM), hits mostly inhibitors. actives 0.63% (n = 310,000). AID 720579; calls by dose curve; tested in A549 cells; further: nearly all actives have a fitted effect of over 35% in size
VACV Venus inh: vaccinia inhibition (Venus reporter). Potency, µM (titrated, usually from 36.5 µM), hits mostly inhibitors. Vaccinia virus Venus reporter expression, fluorescence. actives 0.46% (n = 330,000); calls by dose curve; tested in A549 cells; further: nearly all actives have a fitted effect of over 30% in size
FMDV inh: foot and mouth disease virus antiviral activity; Potency, µM (series often up to 57.9 µM), usual class: inhibitors; FMDV antiviral cell-based qHTS; actives 1.2% (n = 410,000); calls by dose curve; tested in HEK293T cells; further: read-out not given here; nearly all actives have a fitted effect of over 45% in size
Large screens that a line does not name were inactive; ! = not confirmed by another sample.

CCOC(=O)c1cc(C#N)c(N2CCOCC2)nc1-c1ccccc1	FMDV inh inconclusive
O=[N+]([O-])c1ccc(Sc2ncccn2)c([N+](=O)[O-])c1	HCMV inh -97.2, MARV entry inh inconclusive, LASV entry inh inconclusive, VACV mCherry inh inconclusive, VACV Venus inh inconclusive, FMDV inh 14.1µM
O=[N+]([O-])c1ccc(Sc2cccc3cccnc23)c2cccnc12	HCMV inh -101.2, MARV entry inh inconclusive, LASV entry inh inconclusive, FMDV inh inconclusive (no result: VACV mCherry inh, VACV Venus inh)
CC(C)=CCC/C(C)=C/CO/N=C1\C[C@@H](O)[C@@H](O)[C@@H]2[C@@H]3C(=O)N(C[C@@H]4CCCO4)C(=O)[C@@H]3CC[C@@H]12	none (no result: HCMV inh, LASV entry inh, VACV mCherry inh, VACV Venus inh, FMDV inh)
O=C(O)CC1(c2ccccc2)C(=O)c2ccccc2C1=O	none (no result: VACV mCherry inh, VACV Venus inh)
COc1ccc(N(CC(=O)NCc2ccccc2OC)S(=O)(=O)c2ccc(C)cc2)cc1Cl	none (no result: MARV entry inh, LASV entry inh, VACV mCherry inh, VACV Venus inh)
NC(=O)NC(CC(=O)OCC(=O)Nc1nnc(-c2ccccc2)o1)c1ccc(Cl)cc1 (centres undefined)	none (no result: MARV entry inh, LASV entry inh)
Nc1nonc1-n1nnc(C(=O)N/N=C/c2cccc(Cl)c2)c1-c1cccs1	HCMV inh active
CCC(NC(=O)Nc1ccc(O)cc1)(C(F)(F)F)C(F)(F)F	HCMV inh -70, MARV entry inh inconclusive (no result: VACV mCherry inh)
COc1cc2oc(-c3ccc(O)cc3)cc(=O)c2c(O)c1OC	HCMV inh -109.8 (no result: MARV entry inh, LASV entry inh)
CCCc1cc(=O)n2c(C(=O)Nc3ccc(OCC)cc3)c(C(=O)Nc3ccc(C)cc3)sc2n1	HCMV inh -84, LASV entry inh inconclusive
COCCN(C(=O)CCSc1ccc(F)cc1)c1c(N)n(Cc2ccccc2)c(=O)[nH]c1=O	none
Cc1sc2ncnc(SCC(=O)N3c4ccccc4Sc4ccc(Cl)cc43)c2c1C	MARV entry inh inconclusive
FC(F)(F)COc1nc(N/N=C/c2cccnc2)nc(N2CCCCC2c2ccccn2)n1 (centres undefined)	HCMV inh -72
CCN1/C(=C/c2ccc3cc(C)ccc3[n+]2CC)Sc2ccccc21	HCMV inh -101.8, MARV entry inh 1.03µM, LASV entry inh 5.17µM, FMDV inh 20µM (no result: VACV mCherry inh, VACV Venus inh)
Cc1ccc(C)c(N2CCN(C(=O)c3cccn4c(=O)c5sccc5nc34)CC2)c1	MARV entry inh 13µM, LASV entry inh inconclusive, FMDV inh inconclusive
C#CCN1C(=O)CC[C@@]23C1=NC(C(=O)OC)=C(C(=O)OC)[C@@H]2N(Cc1ccccc1)c1ccccc13	none (no result: HCMV inh, LASV entry inh, VACV mCherry inh, VACV Venus inh, FMDV inh)
CSCCC1NC(=O)N(CC(=O)Nc2ccc3c(c2)OCCO3)C1=O (centres undefined)	none (no result: MARV entry inh, LASV entry inh, VACV mCherry inh, VACV Venus inh)
Cn1c(CNC(=O)OC(C)(C)C)nnc1SCC(=O)N1CCOCC1	none
COc1ccc2cc(C(C)C(=O)OC(C)C)ccc2c1 (centres undefined)	none (no result: MARV entry inh, LASV entry inh)
COc1ccc(OC)c([C@@H]2C(C#N)=C(N)Oc3cc(C)[nH]c(=O)c32)c1	none (no result: HCMV inh, LASV entry inh, VACV mCherry inh, VACV Venus inh, FMDV inh)
CCOC(=O)Nc1ccc(S(=O)(=O)N2CCOCC2)cc1	none (no result: VACV mCherry inh, VACV Venus inh)
CC(C)(O)C#Cc1ccc(CN2CCc3nnc(CCNC(=O)c4ccco4)n3CC2)cc1	none (no result: HCMV inh, MARV entry inh, LASV entry inh)
COc1ccc(C(=O)N/N=C/c2ccc(OC)c(CSc3ccccn3)c2)cc1	HCMV inh -64.6 (no result: VACV mCherry inh, VACV Venus inh)
CCOc1ccc(OCCCC(=O)Nc2cc(Cl)ccc2-n2cncn2)cc1	HCMV inh -71.8, FMDV inh inconclusive (no result: MARV entry inh, LASV entry inh, VACV mCherry inh, VACV Venus inh)
C=C(C)Cn1c(=O)c2c(nc3n2CCN3c2cc(C)cc(C)c2)n(C)c1=O	LASV entry inh inconclusive (no result: MARV entry inh)
CCC(=O)Nc1c(C#N)c2nc3ccccc3nc2n1-c1ccc(C)cc1	FMDV inh inconclusive (no result: MARV entry inh, LASV entry inh)
COc1cc(/C=C/C(=O)c2ccc(O)cc2)ccc1OCC#N	HCMV inh -98, MARV entry inh inconclusive, LASV entry inh 1.6µM, VACV mCherry inh 13µM, VACV Venus inh 13µM, FMDV inh 28µM
CC(C)Cn1c(/C=N/Nc2nc3ccccc3[nH]2)nc2ccccc21	HCMV inh -97, MARV entry inh inconclusive, LASV entry inh inconclusive, VACV mCherry inh inconclusive, VACV Venus inh inconclusive, FMDV inh 25µM
Cc1c(NC(=O)Nc2ccccc2Cl)c(=O)n(-c2ccccc2)n1C	none (no result: MARV entry inh, LASV entry inh, VACV mCherry inh, VACV Venus inh)
COc1ccc2c(c1)[C@@]1(OCCC=C[C@@H]1C)C(=O)N2Cc1ccccc1C(F)(F)F	none (no result: HCMV inh, LASV entry inh, VACV mCherry inh, VACV Venus inh, FMDV inh)
CC1=NNC(=O)/C1=C\c1cn(-c2ccccc2)nc1-c1ccccc1	HCMV inh -100, MARV entry inh 4µM, LASV entry inh inconclusive, VACV mCherry inh 10µM, VACV Venus inh 10µM, FMDV inh 8.9µM
CCN1/C(=C/c2ccc3cc(C)ccc3[n+]2CC)Sc2cc(C)c(C)cc21	HCMV inh -100.0, MARV entry inh inconclusive, LASV entry inh 2µM, VACV mCherry inh inconclusive, FMDV inh inconclusive
Cc1cccc(NC(=O)c2cccc(N3C(=O)C4C5C=CC(C6CC56)C4C3=O)c2)c1 (centres undefined)	MARV entry inh inconclusive, FMDV inh 15.8µM
Cc1nc2ccc(S(=O)(=O)NC(C(=O)NCc3ccco3)C(C)C)cc2s1 (centres undefined)	HCMV inh -64 (no result: MARV entry inh, LASV entry inh)
CCN(CC)c1ccc2nc3c(=O)n(C)c(=O)n(C)c3nc2c1	MARV entry inh inconclusive
O=C(OCn1ncc(Cl)c(Cl)c1=O)c1ccc(C(F)(F)F)cc1	HCMV inh -86, MARV entry inh inconclusive, LASV entry inh inconclusive, FMDV inh inconclusive (no result: VACV mCherry inh, VACV Venus inh)
COc1ccc(OCCNC(=S)Nc2cccc3ccccc23)cc1	HCMV inh -84 (no result: VACV mCherry inh, VACV Venus inh)
NC(=S)Nc1nc2ccccc2s1	HCMV inh -108, MARV entry inh inconclusive
O=S(=O)(NC1c2cccc3cccc(c23)C1N1CCNCC1)c1ccc(Cl)cc1 (centres undefined)	HCMV inh inconclusive, MARV entry inh inconclusive, LASV entry inh inconclusive
CN1CCN(c2nc(-c3cccnc3)nc3scc(-c4ccccc4)c23)CC1	MARV entry inh inconclusive
CCC(C)(C)c1ccc(Oc2ccc(N)cc2)cc1	HCMV inh -91, MARV entry inh 4µM, LASV entry inh inconclusive, VACV Venus inh inconclusive, FMDV inh 1.1µM
COc1cccc(-c2cc(C(=O)Nc3cc(C)n(Cc4ccc(Cl)cc4)n3)no2)c1	HCMV inh -80, MARV entry inh inconclusive, FMDV inh inconclusive (no result: VACV mCherry inh, VACV Venus inh)
Cc1ccccc1NC(=O)Cc1nc(COC(=O)c2cccc([N+](=O)[O-])c2)cs1	none
CCC(C)NC(=S)Nc1ccccc1 (centres undefined)	none
Oc1cccc2cccnc12	none (no result: HCMV inh, MARV entry inh, LASV entry inh)
O=C(NCc1ccncc1)c1cnn(-c2nccc(-c3cc4ccccc4o3)n2)c1C1CC1	none (no result: HCMV inh, MARV entry inh, LASV entry inh)
COc1cccc(C(=O)OCC(=O)N2CCc3ccccc3C2)c1OC	MARV entry inh inconclusive
O=C(NC(=S)Nc1ccc(Cc2ccncc2)cc1)c1ccccc1Cl	MARV entry inh inconclusive
Cc1ccc(NC(=O)c2ccc(CNS(=O)(=O)c3ccc4c(c3)C(C)(C)C(=O)N4C)cc2)cc1F	VACV mCherry inh inconclusive, FMDV inh 25µM (no result: MARV entry inh)
CC(C)(C)c1ccc(NC(=O)COc2ccc(-n3ccnc3)cc2)cc1	HCMV inh -86, MARV entry inh inconclusive, LASV entry inh inconclusive, VACV Venus inh inconclusive, FMDV inh 11µM (no result: VACV mCherry inh)
